An excerpt weighted towards active compounds, which were near 2.9% of everything screened.
pPAFAH inh – pPAFAH enzyme inhibitors, primary screen, biochemical, fluorescence polarization, human; AID 463082, 2010; recombinant pPAFAH, FP-rhodamine probe fluorescence polarization; Platelet-activating factor acetylhydrolase (Homo sapiens), Q13093; inhibition, % at 3.39 µM; 1.5% of 330,000 active;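 active means inhibition above the mean inhibition across the screen plus 3 SD, cut at about 25% in these data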;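 further: inhibitors block binding of the rhodamine activity-based probe so polarization drops; 0% = enzyme with DMSO and 100% = wells lacking pPAFAH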
PAFAH2 inh – PAFAH2 enzyme inhibitors, primary screen, biochemical, fluorescence polarization, human | 0.99% of 340,000 active | AID 492956, 2010 | recombinant PAFAH2, FP-rhodamine activity probe | Platelet-activating factor acetylhydrolase 2, cytoplasmic (Homo sapiens), Q99487 | inhibition, % at 3.39 µM;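 active means inhibition above the mean over all tested compounds plus 3 SD, cut at about 30% in these data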;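 further: inhibitors block probe labeling of enzyme so polarization drops; 0% = enzyme with DMSO and 100% = wells lacking PAFAH2 protein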
Fam108B inh – mouse Fam108B serine hydrolase inhibitors, primary screen, counter-screen for RBBP9 inhibitor project, biochemical, fluorescence polarization. recombinant Fam108B, FP-Rh probe fluorescence polarization. AID 1947, 2009. inhibition, % at 9.51 µM. 0.33% of 300,000 active;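 active means inhibition above the screen mean inhibition plus 3 SD, computed separately per campaign, cut at about 18% in these data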;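 further: inhibitors lower polarization as less probe binds the enzyme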
PME-1 inh – PME-1 inhibitors via competitive probe labeling, primary screen, biochemical, fluorescence polarization, FP-Rh probe, HTS | AID 2130, 2009 | recombinant PME-1 | 0.53% of 320,000 active | inhibition, % at 5.9 µM | Protein phosphatase methylesterase 1 (Homo sapiens), Q9Y570;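 active means inhibition above the campaign mean of all compounds plus 3 SD, cut at about 26% in these data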;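 further: competitive labeling of PME-1 active site by serine hydrolase directed probe; 0% = PME-1 with DMSO and 100% = wells lacking PME-1 enzyme; inhibitors block probe labeling so polarization falls and inhibition rises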
Target sequence (Q9Y570 whole entry, looked up): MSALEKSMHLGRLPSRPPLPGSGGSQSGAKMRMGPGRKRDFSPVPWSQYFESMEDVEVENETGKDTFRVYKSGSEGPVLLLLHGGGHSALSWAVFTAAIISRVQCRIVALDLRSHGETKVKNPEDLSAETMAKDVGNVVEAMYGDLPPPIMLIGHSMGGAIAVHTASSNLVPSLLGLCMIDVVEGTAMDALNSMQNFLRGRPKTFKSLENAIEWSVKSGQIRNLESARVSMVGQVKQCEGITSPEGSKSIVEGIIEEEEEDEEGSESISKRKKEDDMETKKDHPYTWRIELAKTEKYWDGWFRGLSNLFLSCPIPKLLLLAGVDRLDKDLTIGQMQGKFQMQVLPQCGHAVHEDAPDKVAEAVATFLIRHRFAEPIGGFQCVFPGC
PAFAH1B2 FP inh – PAFAH1B2 enzyme inhibitors, primary screen, biochemical, fluorescence polarization, human. Platelet-activating factor acetylhydrolase IB subunit alpha2 (Homo sapiens), P68402. recombinant PAFAH1B2, FP-rhodamine activity probe. inhibition, % at 3.39 µM. 1.2% of 340,000 active. AID 492953, 2010;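 active means inhibition above the mean of all tested compounds plus 3 SD, cut at about 24% in these data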;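 further: 0% = enzyme with DMSO and 100% = wells lacking PAFAH1B2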
PAFAH1B3 FP inh – PAFAH1B3 enzyme inhibitors, primary screen, biochemical, fluorescence polarization, human; Platelet-activating factor acetylhydrolase IB subunit alpha1 (Homo sapiens), Q15102; recombinant PAFAH1B3, FP-rhodamine probe; inhibition, % at 3.39 µM; 0.28% of 340,000 active; AID 492972, 2010;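 active means inhibition above the screen-wide average of all tested compounds plus 3 SD, cut at about 25% in these data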;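 further: 0% = enzyme with DMSO only and 100% = wells lacking PAFAH1B3 protein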
Target sequence (Q15102 whole entry, looked up): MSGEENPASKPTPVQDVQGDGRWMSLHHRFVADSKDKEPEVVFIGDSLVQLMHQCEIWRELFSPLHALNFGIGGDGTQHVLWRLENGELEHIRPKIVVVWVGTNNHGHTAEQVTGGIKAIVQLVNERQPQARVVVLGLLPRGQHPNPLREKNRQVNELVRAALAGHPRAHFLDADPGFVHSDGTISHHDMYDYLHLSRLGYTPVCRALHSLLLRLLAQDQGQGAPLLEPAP
PAFAH1B3 conf FP – PAFAH1B3 enzyme inhibitors, confirmation, biochemical, fluorescence polarization, human. inhibition, % at 3.39 µM. AID 493032, 2011. recombinant PAFAH1B3, FP-Rh activity-based probe. shares compounds with PAFAH1B3 FP inh. 30% of 390 active;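 active means average inhibition over triplicate runs above the hit cutoff set in the earlier primary screen, cut at about 25% in these data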;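 further: 0% = enzyme with DMSO and 100% = wells lacking PAFAH1B3 protein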
* hit, by the source's call; ! = not confirmed by another sample.

Results for ON=C1c2ccccc2-c2ccc(O)cc21 ?
PAFAH2 inh: 7; PAFAH1B2 FP inh: 3; PAFAH1B3 FP inh: 37*; PAFAH1B3 conf FP: 28*

How did O=C(Nc1ccc(F)c(Cl)c1)Nc1csc2ccccc12 do in these assays?
pPAFAH inh: -2; PAFAH2 inh: 4; Fam108B inh: -12; PME-1 inh: -12; PAFAH1B2 FP inh: 18; PAFAH1B3 FP inh: 30*; PAFAH1B3 conf FP: 21

What do the screens show for `COc1cc2c(C#N)c(N3CCCC3)nc(N)c2c(N)n1`?
pPAFAH inh: 8; PAFAH2 inh: 12; Fam108B inh: 2; PME-1 inh: 14; PAFAH1B2 FP inh: 10; PAFAH1B3 FP inh: 43*!; PAFAH1B3 conf FP: 11

Results for COn1c(-c2ccccc2)nc2c1CCc1c-2no[n+]1[O-] ?
pPAFAH inh: 5; PAFAH2 inh: 2; Fam108B inh: 10; PME-1 inh: 2; PAFAH1B2 FP inh: 4; PAFAH1B3 FP inh: 26*; PAFAH1B3 conf FP: 27*

How did Cc1ccc(C)c(-n2c(-c3ccc(Br)cc3)csc2=NC(=O)c2ccccc2F)c1 do in these assays?
pPAFAH inh: -4; PAFAH2 inh: -6; Fam108B inh: -3; PME-1 inh: -14; PAFAH1B2 FP inh: -2; PAFAH1B3 FP inh: 10

What do the screens show for `CCCOc1cc2c(C#N)c(N3CCCC3)nc(N)c2c(N)n1`?
pPAFAH inh: 7; PAFAH2 inh: 15; Fam108B inh: 4; PME-1 inh: 9; PAFAH1B2 FP inh: 10; PAFAH1B3 FP inh: 28*; PAFAH1B3 conf FP: 15

What do the screens show for `Cc1cc(=O)oc2c(CN3CC(C)OC(C)C3)c(O)c(Cl)cc12` (stereo unspecified)?
pPAFAH inh: 11; PAFAH2 inh: 8; Fam108B inh: 3; PME-1 inh: 2; PAFAH1B2 FP inh: 4; PAFAH1B3 FP inh: 4

How did S=C(NCc1ccccn1)NN=Cc1ccccn1 do in these assays?
PAFAH2 inh: 4; PAFAH1B2 FP inh: 5; PAFAH1B3 FP inh: 5

Results for COc1ccc(OC)c(CNS(=O)(=O)c2cn(C)cn2)c1 ?
pPAFAH inh: -2; PAFAH2 inh: 6; Fam108B inh: -4; PME-1 inh: 0; PAFAH1B2 FP inh: 4; PAFAH1B3 FP inh: -1

How did [O-][n+]1onc2c1CCc1nnc(-c3ccccc3)cc1-2 do in these assays?
pPAFAH inh: 2; PAFAH2 inh: 1; Fam108B inh: 0; PME-1 inh: 6; PAFAH1B2 FP inh: 4; PAFAH1B3 FP inh: 78*; PAFAH1B3 conf FP: 84*

Results for CC(=O)c1ccc(NC2=C(N3CCOCC3)C(=O)c3ccccc3C2=O)cc1 ?
pPAFAH inh: -8; PAFAH2 inh: 24; Fam108B inh: 2; PME-1 inh: 8; PAFAH1B2 FP inh: 4; PAFAH1B3 FP inh: 31*; PAFAH1B3 conf FP: 9

How did Cc1sc2ncnc(SCc3ccc(C(=O)O)cc3)c2c1C do in these assays?
pPAFAH inh: -2; PAFAH2 inh: 6; Fam108B inh: 2; PME-1 inh: 0; PAFAH1B2 FP inh: 10; PAFAH1B3 FP inh: 4

Results for COc1ccc(/C=C2\C(=O)NC(=O)c3ccccc32)cc1OC ?
PAFAH2 inh: 1; PAFAH1B2 FP inh: 2; PAFAH1B3 FP inh: 40*; PAFAH1B3 conf FP: 16

How did CCCc1cc(=O)n(-c2nc3ccccc3s2)[nH]1 do in these assays?
pPAFAH inh: 3; PAFAH2 inh: 25; Fam108B inh: 7; PME-1 inh: 0; PAFAH1B2 FP inh: 1; PAFAH1B3 FP inh: 2

How did O=C(CCc1ccc(S(=O)(=O)N2CCOCC2)cc1)OCC(=O)c1ccccc1 do in these assays?
pPAFAH inh: 8; PAFAH2 inh: 1; PAFAH1B2 FP inh: 4; PAFAH1B3 FP inh: 12

How did COc1cc(NC(=O)C2CCCCC2)c(OC)cc1NC(=O)c1ccccc1 do in these assays?
pPAFAH inh: 11; PAFAH2 inh: -9; Fam108B inh: 1; PME-1 inh: 2; PAFAH1B2 FP inh: 0; PAFAH1B3 FP inh: 1

Results for CCOC(=O)C1CCN(C(=O)c2cccc(S(=O)(=O)NCc3ccccc3)c2)CC1 ?
pPAFAH inh: -3; PAFAH2 inh: 3; PME-1 inh: 0; PAFAH1B2 FP inh: 8; PAFAH1B3 FP inh: 0

What do the screens show for `COC(=O)c1c[nH]c2c1-c1cc(C(=O)OCc3ccccc3)n(S(=O)(=O)c3ccc(C)cc3)c1C(=O)C2=O`?
PAFAH2 inh: 9; PAFAH1B2 FP inh: 9; PAFAH1B3 FP inh: 38*; PAFAH1B3 conf FP: 8

Results for CCc1nnc(N/N=C/c2cc(Br)c(O)cc2O)n1N ?
pPAFAH inh: 7; PAFAH2 inh: 6; Fam108B inh: 4; PME-1 inh: -3; PAFAH1B2 FP inh: 9; PAFAH1B3 FP inh: 26*; PAFAH1B3 conf FP: 19

Results for CCOC(=O)c1cccc(NC(=O)c2cc(C)nn2-c2ccccc2)c1 ?
pPAFAH inh: 2; PAFAH2 inh: 1; Fam108B inh: 3; PME-1 inh: 1; PAFAH1B2 FP inh: -1; PAFAH1B3 FP inh: 10

Results for Cc1cnc(C=NNC(N)=S)c2cccc(N)c12 ?
PAFAH2 inh: 18; PAFAH1B2 FP inh: 9; PAFAH1B3 FP inh: 34*; PAFAH1B3 conf FP: 51*

How did C=CCOc1ccc(Br)cc1/C=C1/SC(=Nc2ccc(C(=O)O)cc2)NC1=O do in these assays?
PAFAH2 inh: 0; PAFAH1B2 FP inh: 10; PAFAH1B3 FP inh: 31*; PAFAH1B3 conf FP: 21

How did COc1ccccc1NS(=O)(=O)c1ccc(NC(=O)c2ccncc2)cc1 do in these assays?
pPAFAH inh: 2; PAFAH2 inh: 7; Fam108B inh: -4; PME-1 inh: 15; PAFAH1B2 FP inh: 3; PAFAH1B3 FP inh: 3

How did O=C(CSCC(=O)Nc1ccccc1)N/N=C/c1c(O)ccc2ccccc12 do in these assays?
pPAFAH inh: 11; PAFAH2 inh: 8; Fam108B inh: 5; PME-1 inh: -1; PAFAH1B2 FP inh: 5; PAFAH1B3 FP inh: 16

How did CC1CCCCN1C(=O)c1ccc(CS(=O)(=O)Cc2ccccc2)cc1 (stereo unspecified) do in these assays?
pPAFAH inh: 12; PAFAH2 inh: 9; Fam108B inh: 0; PME-1 inh: 0; PAFAH1B2 FP inh: 1; PAFAH1B3 FP inh: 12

What do the screens show for `CCc1nc2ccc(C(=O)N3CCN(CC)CC3)cc2nc1CC`?
pPAFAH inh: -1; PAFAH2 inh: 28; Fam108B inh: 0; PME-1 inh: -7; PAFAH1B2 FP inh: 18; PAFAH1B3 FP inh: 28*; PAFAH1B3 conf FP: 8

How did CC1OC(CC(=O)O)CC2=C1C(=O)c1c(O)cccc1C2=O (stereo unspecified) do in these assays?
PAFAH2 inh: 14; PAFAH1B2 FP inh: 13; PAFAH1B3 FP inh: 53*; PAFAH1B3 conf FP: 22

Source: PubChem BioAssay (The Scripps Research Institute Molecular Screening Center)
